Many of the other results were omitted from the sample, so hits are more common in it than they were.
HT1080NT lethal – qHTS for induction of synthetic lethality in tumor cells producing 2HG: qHTS for the HT-1080-NT fibrosarcoma cell line; HT-1080-NT fibrosarcoma viability, CellTiter-Glo ATP luminescence, 48 h; Potency, µM (highest dose often 46.1 µM), without a hit: at the highest dose activity, negative = less viability, hits mostly cytotoxic; 1.6% of 360,000 active;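 further: NT is the 2HG producing partner of a matched IDH1 knockdown line; potency means the concentration at half of the fitted maximal effect; 0% = DMSO-treated cells and -100% = media-only wells without cells; nearly all actives have a fitted effect of over 55% in size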
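HT-1080-NT fibrosarcoma cells (2HG-overproducing), 750 cells/well in RPMI with 5% FBS, dosed after 2 h and incubated 48 h at 37C. CellTiter-Glo luminescence normalized to DMSO and no-cell wells; concentration-response curves fitted and classed.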
ALOX12 inh – Primary qHTS assay for inhibitors of human arachidonate 12S-lipoxygenase (ALOX12): Round 2; Potency, µM (series often up to 108 µM), without a hit: at the highest dose activity change, negative = inhibition, actives largely listed as inhibitors; Polyunsaturated fatty acid lipoxygenase ALOX12 (Homo sapiens), P18054; 1.1% of 580,000 active; purified 12hLO, xylenol orange hydroperoxide absorbance; further: potency means the concentration at half of the fitted maximal effect
Target sequence (P18054 whole entry, looked up): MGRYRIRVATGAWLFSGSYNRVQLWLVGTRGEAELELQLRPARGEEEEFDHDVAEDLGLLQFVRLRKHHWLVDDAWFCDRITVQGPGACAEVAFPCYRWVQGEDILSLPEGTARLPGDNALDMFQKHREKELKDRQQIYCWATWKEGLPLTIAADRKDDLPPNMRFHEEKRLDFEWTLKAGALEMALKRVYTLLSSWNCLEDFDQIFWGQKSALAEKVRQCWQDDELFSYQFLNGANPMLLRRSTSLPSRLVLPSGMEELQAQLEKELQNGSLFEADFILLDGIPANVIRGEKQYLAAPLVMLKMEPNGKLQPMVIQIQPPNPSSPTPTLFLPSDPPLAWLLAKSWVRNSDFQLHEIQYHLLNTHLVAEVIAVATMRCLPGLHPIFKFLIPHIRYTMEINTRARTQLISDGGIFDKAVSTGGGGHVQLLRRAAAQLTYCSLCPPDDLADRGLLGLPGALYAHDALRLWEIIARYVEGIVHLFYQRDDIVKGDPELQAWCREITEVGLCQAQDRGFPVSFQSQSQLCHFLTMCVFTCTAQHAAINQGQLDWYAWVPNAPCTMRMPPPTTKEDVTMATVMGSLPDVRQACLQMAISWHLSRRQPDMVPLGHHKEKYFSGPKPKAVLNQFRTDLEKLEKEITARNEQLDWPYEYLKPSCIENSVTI
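Hydroperoxide product was detected by ferrous iron/xylenol orange as the 573 to 405 nm absorbance ratio. Arachidonic acid at 40 uM (final) was turned over for 30 min at room temperature by 150 nM human 12hLO, pH 7.0 Hepes buffer, after 15 min compound preincubation.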
TDP1 cell noCPT – qHTS for Inhibitors of human tyrosyl-DNA phosphodiesterase 1 (TDP1): qHTS in cells in absence of CPT; DT40 Tdp1-/- hTDP1 cells, no CPT, ATP luminescence, 48 h; Potency, µM (top dose mostly 46.2 µM), without a hit: top-dose activity change, negative = growth inhibition, usual class: inhibitors; 15% of 420,000 active; AID 686978, 2013; further: potency means the concentration at half of the fitted maximal effect; nearly all actives have a fitted effect of over 55% in size
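No-CPT arm: Tdp1-/-;hTDP1 DT40 cells (400/well) plus compounds, incubated ≥48 hr at 37 °C. Readout CellTiter-Glo luminescence.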
IL1B secr inh – qHTS for Inhibitors of Inflammasome Signaling: IL-1-beta AlphaLISA Primary Screen. THP-1 LPS/ATP IL-1B secretion, AlphaLISA, 16 h; hits give low values. activity change, % at 57.5 µM. 4.7% of 360,000 active. AID 743279, 2014; in the data active means activity change below about -50%; inconclusive means mostly about -30% to -49%
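Secreted IL-1B measured by AlphaLISA bead assay after 16 h compound exposure of THP-1 cells; compounds (final up to 57.5 uM) added 1 h before LPS (250 ng/mL) and ATP (1.25 mM) stimulation; lower signal means less secretion.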
HT1080 IDH1KD tx – qHTS for induction of synthetic lethality in tumor cells producing 2HG: qHTS for the HT-1080-IDH1KD cell line; 2% of 360,000 active; Potency, µM (series often up to 46.1 µM), inactives show top-dose activity, negative = toxicity, usual class: cytotoxic; AID 686971, 2013; HT-1080 IDH1 knockdown viability, ATP luminescence, 48 h;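 further: potency means the concentration at half of the fitted maximal effect; 0% = DMSO wells and -100% = cell-free medium wells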
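Using the IDH1-knockdown HT-1080 line run in the same batch and compound series as the NT line, viability after 48 h at 37 °C was determined by CellTiter-Glo luminescence and expressed as % activity.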
TDP1 cell CPT – qHTS for Inhibitors of human tyrosyl-DNA phosphodiesterase 1 (TDP1): qHTS in cells in presence of CPT. Potency, µM (highest dose often 46.2 µM), for inactives: at the highest dose activity change, negative = growth inhibition, hits mostly inhibitors. 12% of 420,000 active. chicken DT40 Tdp1-/-;hTDP1 cells + 20 nM CPT, ATP luminescence, 48 h; further: potency means the concentration at half of the fitted maximal effect; nearly all actives have a fitted effect of over 55% in size
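Cell growth measured by CellTiter-Glo luminescence after a minimum 48 h, 37 C compound exposure with 20 nM CPT in Tdp1-knockout DT40 cells stably expressing hTDP1, seeded 400/well; qHTS titration format.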
Active calls of the source: *; ? = inconclusive; · = no result given; [ ] = dose if it differs, or a comment. Unless noted, the call rests on the fitted dose curve; in most records, active means well fitted curve in the direction sought with a large enough effect; inconclusive means small, poorly fitted or top-dose-only effect, or another doubt; inactive means no such curve, though single readings can be large; an effect the other way counts as inactive or inconclusive. Unless noted, on the % scale 0 is the no-effect control and ±100 the full control effect.

SMILES	HT1080NT lethal	ALOX12 inh	TDP1 cell noCPT	IL1B secr inh	HT1080 IDH1KD tx	TDP1 cell CPT
CCCCCC(=O)N1C[C@@H](n2cc(COC(=O)c3ccccc3)nn2)[C@H](O)C[C@@H]1c1ccc(Cl)cc1	-10.2%	-9.6%	?	7.3	-7.2%	?
CSCCC(NS(=O)(=O)c1ccc2c(c1)OCCO2)C(=O)N(C)Cc1ccccc1F (stereo not drawn)	2.2%	3.0%	20.6µM*	-9.7	-0.3%	?
S=C(NCCc1ccccc1)Nc1ncccn1	-4.0%	?	-16.7%	-6.4	-8.1%	1.5%
Cc1ccccc1Nc1nc(C(=O)NCc2ccccc2)cs1	·	-2.5%	·	·	·	·
CN(C)c1ccc(C(CNC(=O)c2ccc(C(C)(C)C)cc2)N2CCCC2)cc1 (stereo not drawn)	·	8.2%	7.31µM*	·	·	13µM*
O=C(NNC(=O)c1ccccc1OCC1CCCO1)c1cc2ccccc2cc1O (stereo not drawn)	·	-21.9%	·	·	·	·
CCOC(=O)C1(CCOc2ccccc2)CCN(Cc2cnc(C)s2)CC1	-7.3%	2.2%	20.6µM*	-8.0	-6.6%	?
COc1ccc(-c2cc(=O)c3ccccc3o2)cc1OC	·	·	14.6µM*	·	·	?
COc1ccc(C(C)NC(=O)CCc2ncc(-c3ccccc3)o2)cc1F (stereo not drawn)	·	-1.5%	·	·	·	·
COc1ccc(Cc2c(-c3ccc(Cl)cc3)nc3c(C)cc(Br)cn23)c(C)c1	?	?	20.6µM*	54.0	?	23.1µM*
Cn1c(=O)c2[nH]c(NN=Cc3ccc(F)cc3)nc2n(C)c1=O	6.6%	-9.8%	?	-19.0	19.7%	-12.2%
COc1ccc(OC)c2sc(N3CCN(C(=O)c4ccc([N+](=O)[O-])s4)CC3)nc12	-0.3%	-0.4%	?	10.1	-11.2%	?
CCc1cccc(C)c1NC(=S)NCC1CCN(c2ccc(OC)cc2)C1 (stereo not drawn)	?	?	20.6µM*	-67.0*	?	20.6µM*
C[C@@H](NC(=O)Cn1ccc(NC(=O)OCc2ccccc2)nc1=O)c1cccc2ccccc12	-20.7%	-11.9%	?	-24.7	-12.7%	?
Cn1c(=O)c2[nH]c(NN=Cc3cccc(Br)c3)nc2n(C)c1=O	-11.4%	-1.8%	14.6µM*	-19.9	-9.1%	23.1µM*
COc1cccc(/C=N/NC(=O)c2c(C)nc3ccc(Cl)cn23)c1OC	-2.3%	?	?	5.6	0.0%	16.4µM*
O=C(Cc1c(F)cccc1Cl)Nc1nc2ccccc2s1	-7.1%	-19.5%	?	-57.5*	-7.7%	?
O=C(O)CCC(=O)N1CCN2C(=O)N(Cc3ccccc3)C[C@H]2C1	·	-3.1%[176 µM]	·	·	·	·
COc1ccccc1-c1oc2ccccc2c(=O)c1OC	·	·	?	·	·	6.68µM*
CCOc1ccccc1C1CC(=O)N(Cc2ccccc2)c2c1c(C)nn2-c1nc(C)cc(C)n1 (stereo not drawn)	·	6.7%	·	·	·	·
CCOc1ccc(N2C(=O)CC(Sc3nccc(C)n3)C2=O)cc1 (stereo not drawn)	11.1%	26.3%	?	24.6	14.6%	?
COC(=O)C1=C(C(=O)OC)SC(=C2C(=S)C(C)(C)N(C(=O)C3CC3)c3ccccc32)S1	-2.5%	-29.4%	?	-50.3*	?	?
Cc1onc(-c2ccccc2)c1-c1ccnn1S(=O)(=O)c1ccc(Cl)cc1	-5.6%	29.0%	-28.3%	·	-24.9%	-3.6%
CC(=O)N1CCN(S(=O)(=O)c2cccc(C(=O)N(Cc3ccccc3)c3ccc(C)cc3)c2)CC1	1.1%	6.5%	?	-6.7	4.9%	?
Cc1ccc(NC(=O)CCCc2ccccc2)nc1	-3.9%	-21.1%	-8.8%	-14.8	-2.4%	-3.2%
SMILES	HT1080NT lethal	ALOX12 inh	TDP1 cell noCPT	IL1B secr inh	HT1080 IDH1KD tx	TDP1 cell CPT
Cc1c(CC(=O)NCCCN2CCOCC2)c(=O)oc2c(C)c(O)ccc12	·	9.5%	·	·	·	·
O=[S+]1([O-])NCC2(CCN(Cc3ccc(OC(F)(F)F)cc3)C2)Nc2ccccc21 (stereo not drawn)	·	23.2%	·	·	·	·
Cn1c(=O)c2c(ncn2CC(=O)N(C2CCCCC2)C2CCS(=O)(=O)C2)n(C)c1=O (stereo not drawn)	·	-2.3%	·	·	·	·
CN(C)Cc1cc(C(F)(F)F)ccc1C(O)(c1ccccc1)c1ccccc1	-15.0%	-23.3%	?	-75.0*	-1.9%	?
Cc1sc(NC(=O)Cc2ccc3c(c2)OCO3)nc1-c1ccc2c(c1)CCN2C(=O)c1ccccc1F	-9.6%	-20.4%	8.2µM*	?	?	18.4µM*
Cc1nc(NC(=O)c2ccc(OCC(C)C)cc2)sc1Cc1ccc2c(c1)OCO2	-15.5%	-11.6%	16.4µM*	-11.6	?	?
O=C(CNCCc1ccc(Cl)cc1Cl)NCc1ccco1	-10.9%	-21.9%	-17.7%	-2.8	-14.7%	-16.8%
COc1ccc(/C=N/n2c(N)c(S(=O)(=O)c3cccs3)c3nc4ccccc4nc32)cc1OC	-7.6%	-11.7%	-19.7%	?	-7.9%	?
Cc1ccc(CNC(=O)c2cc(S(=O)(=O)N3CCCCC3)ccc2N2CCOCC2)cc1	0.0%	147.4%	18.4µM*	-9.0	2.6%	?
COc1cccc(-c2cnc3c(NC=O)cc(-c4ccc(N5CCN(C)CC5)cc4)cn23)c1	?	-14.3%	?	74.9	?	16.4µM*
C=C(CC[C@]12OC(C(=O)O)C(O)(C(=O)O)C(C(=O)O)(O1)C(OC(=O)/C=C/[C@@H](C)C[C@@H](C)CC)C2O)[C@@H](OC(C)=O)[C@H](C)Cc1ccccc1 (stereo partly drawn)	·	28.4%	7.94µM*	·	·	8.91µM*
O=C(Nc1ccc2c(ccn2CCN2CCOCC2)c1)C1CCC1	·	3.2%	·	·	·	·
O=C(Cn1cnc2ccccc2c1=O)N1CCN(Cc2ccc3c(c2)OCO3)CC1	-2.9%	71.4%	-26.0%	-6.9	-2.0%	-11.2%
COc1cc(CNCCSc2nnnn2C)cc(Br)c1OCc1ccccc1	-2.2%	-4.3%	?	-28.0	-0.3%	?
COc1ccc(OC)c(NC(=O)N2CC(C)Oc3ccc(C)cc32)c1 (stereo not drawn)	·	-4.1%	20.6µM*	·	·	?

Screening data: PubChem BioAssay, National Center for Advancing Translational Sciences (NCATS)
